# Screening data from PubChem BioAssay.
# IP6K1 inhibitor – Primary qHTS assay for small molecule inhibitors of Inositol hexaphosphate kinase 1 (IP6K1); IP6K1 kinase, ADP-Glo luminescence, 2 h; active compounds read low; Inositol hexakisphosphate kinase 1 (Homo sapiens), Q92551; AID 1645851, 2021; 0.81% of 140,000 active; activity change, % (series mostly up to about 58 µM); in the data active means activity change below about -25%
# Target sequence (Q92551 whole entry, looked up): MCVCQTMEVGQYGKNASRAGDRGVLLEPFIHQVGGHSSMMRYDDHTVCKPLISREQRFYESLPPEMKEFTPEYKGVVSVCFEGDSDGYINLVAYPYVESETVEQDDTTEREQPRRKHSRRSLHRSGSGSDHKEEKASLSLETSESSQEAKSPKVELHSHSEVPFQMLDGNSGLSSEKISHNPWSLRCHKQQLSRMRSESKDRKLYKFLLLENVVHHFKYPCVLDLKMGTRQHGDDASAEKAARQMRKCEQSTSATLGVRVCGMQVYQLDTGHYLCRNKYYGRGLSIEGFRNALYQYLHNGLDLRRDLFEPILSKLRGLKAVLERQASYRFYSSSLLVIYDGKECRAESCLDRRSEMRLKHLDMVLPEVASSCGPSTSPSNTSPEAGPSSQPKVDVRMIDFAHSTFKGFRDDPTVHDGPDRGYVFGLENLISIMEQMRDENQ
#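 ADP-Glo luminescence measures ADP made by human IP6K1 during a 2 h RT reaction with ATP/IP6 (mix at 1.3 mM/130 uM); top library doses 57.5 and 19.1 uM final.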
# HEK293 tox – Cytotoxic Profiling in HEK 293 Cell Line of Diverse Libraries Using Quantitative High-Throughput Screening; HEK 293 viability, ATP luminescence (CellTiter-Glo), 48-72 h; Potency, µM (doses to about 115 µM), for the others: at the top dose activity change, negative = cytotoxicity, hits mostly inhibitors; 6.6% of 94,000 active; further: potency means the concentration at half of the fitted maximal effect; nearly all actives have a fitted effect of over 60% in size
#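 250 HEK 293 cells/well; compound by pintool; incubated 48 or 72 hr at 37 degree Celsius; CellTiter-Glo added, 10 min RT, luminescence imaged.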
# 3T3 cytotox – Cytotoxic Profiling in NIH 3T3 Cell Line of Diverse Libraries Using Quantitative High-Throughput Screening. AID 1345082, 2018. NIH 3T3 viability, CellTiter-Glo ATP luminescence, 48-72 h. Potency, µM (doses to about 96.7 µM), for inactives: at the highest dose activity change, negative = cytotoxicity, most hits filed as inhibitors. 4.3% of 94,000 active; further: potency means the concentration at half of the fitted maximal effect; nearly all actives have a fitted effect of over 55% in size
#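 Luminescent ATP readout (CellTiter-Glo, 10 min RT) after 48 or 72 hr compound exposure of NIH 3T3 cells seeded at 400 cells/well in 1536-well format; quantitative HTS.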
# SNCA expr inhib – Primary qHTS assay for inhibitors of alpha-synuclein gene (SNCA) expression | HEK-293 SNCA-luciferase knock-in, luminescence, 24 h | Potency, µM (top dose mostly 57.2 µM), inactives show at the highest dose activity change, negative = inhibition, actives largely listed as inhibitors | 0.17% of 140,000 active;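 further: potency means the concentration at half of the fitted maximal effect; plate controls were DMSO cells for no effect and cell-free wells for full effect; nearly all actives have a fitted effect of over 45% in size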
# SNCA viab count – GF-AFC viability counterscreen for inhibitors of alpha-synuclein gene (SNCA) expression; HEK-293-SNCA-luc viability, GF-AFC fluorescence, 24 h; 0.12% of 150,000 active; Potency, µM (titrated, usually from 57.1 µM), for inactives: top-dose activity change, negative = cytotoxicity, hits mostly cytotoxic;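 further: potency means the concentration at half of the fitted maximal effect; 0% = DMSO-treated cells and -100% = medium-only wells without cells; nearly all actives have a fitted effect of over 30% in size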
#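 Cytotoxicity counterscreen: after 24 h compound treatment of genome-edited SNCA-luciferase HEK-293 cells, live-cell protease substrate GF-AFC read by fluorescence after 30 min; activity scaled between DMSO (0%) and medium-only (-100%), curves Hill-fitted.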
# FLuc inh – Firefly luciferase inhibition profiling of diverse chemical library using quantitative high-throughput screening. Luciferin 4-monooxygenase (Photinus pyralis), P08659. purified P. pyralis luciferase, luminescence, biochemical. Potency, µM (doses to about 115 µM), actives largely listed as inhibitors. 2.5% of 76,000 active. AID 1347043, 2019; further: potency means the concentration at half of the fitted maximal effect; nearly all actives have a fitted effect of over 65% in size
#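 Luminescence read by CCD imaging after purified firefly luciferase (10nM final) was added to substrate buffer holding 10uM D-luciferin and 10uM ATP, pH 7.5, pre-dosed with compound.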
# Starred values were filed as active, the others as inactive; i = inactive; ? = inconclusive; / = no result given; [ ] = remark or other dose. A selection: hits, their analogues and other compounds. The true share with any hit is near 7.3%. Unless noted, the call rests on the fitted dose curve; in most records, active means well fitted curve in the direction sought with a large enough effect; inconclusive means small, poorly fitted or top-dose-only effect, or another doubt; inactive means no such curve, though single readings can be large; an effect the other way counts as inactive or inconclusive. Unless noted, on the % scale 0 is the no-effect control and ±100 the full control effect.
SMILES,IP6K1 inhibitor,HEK293 tox,3T3 cytotox,SNCA expr inhib,SNCA viab count,FLuc inh
Cc1ccc(CN2CC[C@H](c3nnc(-c4ccccc4)o3)C2)cc1,5,?,?,30%[87.6 µM],1%[87.6 µM],?
O=C(Cc1cccc(Cl)c1)NC1CCCN(c2ccc3nnc(C4CC4)n3n2)C1 (configuration not stated),11,-14%,-25%,/,/,/
COc1ccc(CNC[C@H]2O[C@H](Cc3cc(-c4ccccc4)on3)CC[C@@H]2O)cc1,1,89µM*,40µM*,118%[87.6 µM],-4%[87.6 µM],i
CC(C)c1ccc(CN2CCCC3(CCN(c4ncccc4C(N)=O)C3)C2)cc1 (configuration not stated),8,40µM*,?,-28%,-15%,i
COc1cccc(CC(=O)N2CCCN(C)c3ccccc32)c1,-3,?,-5%,-3%,4%,i
O=[N+]([O-])c1cccc(-c2noc([C@@H]3Cc4nc[nH]c4CN3Cc3cccs3)n2)c1,0,?,79µM*,?,?,i
CCN1CCCC12Cc1ccccc1CN(C(C)=O)C2 (configuration not stated),-9,-10%[172 µM],-4%[138 µM],?,-13%[87.6 µM],/
Cc1nn2c(c1-c1ccccc1Oc1ccccc1)N(Cc1ccccc1O)CCC2,15,10µM*,11µM*,2µM*,?,i
O=C(Nc1ccc(Cl)nc1)c1c[nH]c2cccnc12,4,-14%[172 µM],?,139%[87.6 µM],?,/
Cc1nnc([C@@H]2CC(F)(F)CN2S(=O)(=O)c2cccc(F)c2)o1,1,-2%,-4%,16%,9%,i
Cc1ccccc1-c1ncc2c(n1)OCCN(c1ccccc1)C2=O,-18,?,-34%[138 µM],10%[87.6 µM],-3%[87.6 µM],20µM*
COc1ccc(NC(=O)c2cccc3c2CCN3C(=O)Nc2ccc(F)cc2)cc1,-16,?,-12%,37%,-10%,?
Cc1ccccc1N(C)C1CN([S+](=O)([O-])c2cccs2)C1,9,79µM*,?,-7%[87.6 µM],-9%[87.6 µM],i
CCOC(=O)[C@@H]1CN(C(=O)NC2CCCC2)[C@H]2c3ccc(OC)cc3O[C@@H]12,2,50µM*,?,/,/,/
CCc1ccc(C(=O)N2CCCN(S(C)(=O)=O)c3ccccc32)cc1,-11,-11%,-13%,-14%,-3%,i
CCc1nnc(NC(=O)C2CC(=O)N(c3n[nH]c4ccccc34)C2)s1 (configuration not stated),17,4%,-9%,0%,11%,i
O=C(Nc1ccnn1C1CCN(Cc2ccc(-c3ccccc3)cc2)CC1)C1CC1,-1,?,35µM*,51%,-4%,i
COc1ccc(F)cc1-c1ccc(CN2CCCCC2C(=O)NCc2ccc(Cl)cc2)cc1 (configuration not stated),3,14µM*,?,/,/,/
Cc1nn(-c2ccccc2)c2c1C(C1CC1)N(C1CCN(CC3CCCCC3)CC1)C2=O (configuration not stated),-13,i,-5%,/,/,/
Cn1cnc(S(=O)(=O)N2CCCOCCNC(=O)[C@@H]3CCC[C@@H]32)c1,-4,i,-6%,1%,4%,i
O=C(NCc1ccc(F)c(Cl)c1)c1cc2n(n1)CC(c1ccc(Cl)cc1)OC2 (configuration not stated),1,35µM*,?,-24%,-3%,i
N#Cc1cccc(CN2Cc3[nH]cnc3C[C@H]2c2nc(-c3cccc([N+](=O)[O-])c3)no2)c1,15,?,?,-3%[87.6 µM],-13%[87.6 µM],i
